Source: PubChem BioAssay
VDR inh: blocks the human vitamin D receptor | P11473 | VDR-SRC2-3 peptide fluorescence polarization, 2 h | Potency, µM, without a hit: max response, negative = inhibition, most hits filed as inhibitors | 0.93% of 400,000 active | AID 504847; further: potency means the concentration at half of the fitted maximal effect
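Measured by FP: displacement of SRC2-3 coactivator peptide from VDR by library compounds, following a two-hour ambient incubation.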
Coupling enz: counter-screen for Giardia aldolase inhibitors: coupling enzyme system; coupling enzyme system counterscreen, AmpLite Red fluorescence; 0.67% of 290,000 active; AID 2472; activity change, negative = inhibition, % at 58.2 µM, hits read low; in the data active means activity change below about -30%
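Coupling enzymes only (glyceraldehyde-3-phosphate) + compound, at 57.5 uM final, 10 min RT; add substrate/coupling/AmpLite Red mix, 20 min RT; fluorescence ex 525/em 598 nm. Actives flag coupling-system interference.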
USP2a block: USP2a (human) protease inhibition; O75604; USP2 core, Ub-CHOP2 coupled fluorogenic reporter, 485/531; Potency, µM (titrated, usually from 38.3 µM), inactives show top-dose activity change, negative = inhibition, most hits filed as inhibitors; 0.01% of 330,000 active; AID 463254;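 further: potency means the concentration at half of the fitted maximal effect; plate controls were DMSO wells for no effect and full inhibition by NEM control for full effect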
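Cell-free coupled assay: 10nM USP2 core preincubated 30min RT with compound in Tris-HCl pH 8.0/CaCl2/CHAPS buffer, then 25nM Ub-CHOP2 and 25nM reporter substrate; fluorescence (Ex 485/Em 531) read after 60min RT, normalized to NEM inhibition, concentration-response curves fitted.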
GALK inh: galactokinase (human) inhibition; 0.007% of 270,000 active; Purified GALK, Kinase-Glo residual ATP luminescence; P51570; Potency, µM (highest dose often 57.5 µM), for inactives: at the highest dose activity change, negative = inhibition, usual class: inhibitors; further: potency means the concentration at half of the fitted maximal effect
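GALK at 5 nM final was combined with compound, 35 uM ATP and 100 uM galactose in HEPES pH8.0 with MgCl2 and DTT. The reaction ran one hour at room temperature before luminescent ATP detection.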
USP1-UAF1 inh: USP1/UAF1 (human) deubiquitinase inhibition; recombinant USP1/UAF1, Ub-Rhodamine cleavage fluorescence; 0.23% of 390,000 active; Potency, µM (top dose mostly 57.1 µM), inactives show at the highest dose activity change, negative = inhibition, usual class: inhibitors; further: potency means the concentration at half of the fitted maximal effect; nearly all actives have a fitted effect of over 60% in size
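Step one: compound is pinned into 1nM USP1/UAF1 in HEPES pH 7.8 buffer with TCEP. Step two: 15 min room-temperature incubation. Step three: Ub-Rho (150nM final) starts cleavage, tracked by fluorescence over six one-minute reads.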
PLK1 PBD inh: blocks phosphopeptide binding to human PLK1 polo-box domain; P53350; Plk1 PBD binding of FITC phosphopeptide, fluorescence polarization; Potency, µM, for inactives: max response, negative = inhibition, usual class: inhibitors; 2.8% of 360,000 active; AID 720504; further: potency means the concentration at half of the fitted maximal effect; series mostly up to about 57 µM; nearly all actives have a fitted effect of over 65% in size
Target sequence (P53350 whole entry, looked up, the tested form may be a part): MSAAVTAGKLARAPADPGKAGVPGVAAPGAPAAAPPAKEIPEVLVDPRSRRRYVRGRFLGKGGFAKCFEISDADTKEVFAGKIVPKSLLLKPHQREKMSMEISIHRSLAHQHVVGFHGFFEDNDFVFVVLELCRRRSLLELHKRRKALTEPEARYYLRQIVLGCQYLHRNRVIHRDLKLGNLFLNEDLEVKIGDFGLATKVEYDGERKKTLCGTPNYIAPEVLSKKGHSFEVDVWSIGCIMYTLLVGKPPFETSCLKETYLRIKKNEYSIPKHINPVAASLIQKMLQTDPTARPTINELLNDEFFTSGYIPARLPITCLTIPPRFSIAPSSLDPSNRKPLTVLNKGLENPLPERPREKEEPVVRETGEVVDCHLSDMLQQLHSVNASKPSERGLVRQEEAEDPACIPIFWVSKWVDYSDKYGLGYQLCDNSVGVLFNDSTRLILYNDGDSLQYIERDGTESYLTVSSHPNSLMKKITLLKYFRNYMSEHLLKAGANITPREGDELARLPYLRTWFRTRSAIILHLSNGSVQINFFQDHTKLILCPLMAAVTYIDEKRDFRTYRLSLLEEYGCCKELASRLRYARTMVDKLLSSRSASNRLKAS
Starred values were filed as active, the others as inactive; ? = inconclusive; nt = no result given; ! = not active in a repeat. Hits are enriched below; roughly 3.2% of the tested compounds scored in any of these assays. Unless noted, the call rests on the fitted dose curve; in most records, active means well fitted curve in the direction sought with a large enough effect; inconclusive means small, poorly fitted or top-dose-only effect, or another doubt; inactive means no such curve, though single readings can be large; an effect the other way counts as inactive or inconclusive. Unless noted, on the % scale 0 is the no-effect control and ±100 the full control effect.

SMILES | VDR inh | Coupling enz | USP2a block | GALK inh | USP1-UAF1 inh | PLK1 PBD inh
Cc1cccc2sc(N(CCCN(C)C)C(=O)COc3ccc(Cl)cc3)nc12 | 0% | 1 | 7% | 1% | -21% | -2%
COc1ccc(CCNS(=O)(=O)c2cccc(C(=O)O)c2)cc1OC | -23% | 7 | 1% | 3% | -21% | 3.4µM*
COc1ccc(-n2c(SCC(=O)Nc3nccs3)nnc2-c2ccccc2)cc1 | -11% | -1 | 2% | 1% | -22% | 27µM*
CCOC(=O)N1CCN(C2=C(NS(=O)(=O)c3ccccc3)C(=O)c3ccccc3C2=O)CC1 | ? | nt | 3% | -1% | ? | -23%
CSc1nnc(Cn2c(=O)sc3ccccc32)n1-c1cccc(Cl)c1 | 3% | -3 | 5% | 0% | -11% | -14%
CCOC(=O)c1cc2c(ccn2C)n1Cc1ccc(Cl)cc1 | 3% | -22 | -7% | 6% | 5% | -9%
O=C(N/N=C\c1ccc(-c2ccc([N+](=O)[O-])cc2)o1)C1COc2ccccc2O1 (stereo unspecified) | -8% | 1 | -3% | 2% | -19% | -12%
O=C(Nc1ccc(Br)cc1F)c1ccc2nsnc2c1 | ? | -2 | 3% | -1% | -2% | 5.3µM*
Cn1ncc2c(=S)[nH]c(=S)[nH]c21 | nt | nt | nt | nt | nt | 27µM*
COc1ccc(N2CCN(C(=O)c3cccc(NS(=O)(=O)c4cccc(F)c4)c3)CC2)cc1 | 14% | 1 | -1% | 5% | -12% | 3%
CC(C)n1c(=S)[nH]c2scc(-c3cccs3)c2c1=O | 8% | 1 | 3% | -2% | -16% | 27µM*
Cc1cc(S(=O)(=O)N2CCOCC2)ccc1F | -21% | -1 | 2% | -1% | -14% | 30µM*
NC(=O)N/N=C/c1ccccc1OC(=O)c1cc2ccccc2oc1=O | -2% | 0 | 1% | 7% | -13% | -20%
Cc1oc(C)c2c(=O)ccc3c(c12)OC(N)=C(C#N)C3c1ccc(F)cc1 (stereo unspecified) | -17% | -43* | 8% | 2% | -8% | ?
Cc1cc(C)c(NC(=O)CCCCCNC2CCCCC2)c(C)c1 | -30% | 1 | 1% | -6% | -19% | 27µM*
COC(=O)c1cc(NC(=O)c2nn(C)c3c2COc2ccccc2-3)cc(C(=O)OC)c1 | 4% | nt | nt | nt | 0% | nt
O=C1C=CC(=Nc2cccc3c2C(=O)c2ccccc2-3)O1 | ? | nt | nt | nt | ? | -26%
c1ccc(-c2csc(Nc3cccnc3)n2)nc1 | 1% | -3 | 3% | -1% | -6% | -6%
Cc1ccc(S(=O)(=O)/N=C2/NC(=O)/C(=C/c3cc([N+](=O)[O-])ccc3O)S2)cc1 | ? | 17 | -2% | -17% | 28µM* | 4%
CCCc1cc(=O)n2nc(N3CCC(C(=O)NCc4ccco4)CC3)sc2n1 | -28% | nt | 4% | -8% | -12% | 24µM*
Cc1ccc(O)c(CO)n1 | -16% | 3 | 2% | 6% | -4% | -11%
O=C1C=C(N2CCOCC2)c2cccc3cccc1c23 | nt | nt | nt | nt | -23% | -29%
CCCCCCCCCC(=O)O | -13% | nt | -2% | nt | 11% | -8%
Cc1nc(C)c(Oc2ccc(Cl)cc2Cl)c(=O)[nH]1 | -8% | -1 | 7% | -2% | -6% | 4%
COC(=O)c1ccc(NS(=O)(=O)c2ccc(S(=O)(=O)N3CCOCC3)cc2)cc1 | 16% | nt | 2% | nt | -3% | 0%
SMILES | VDR inh | Coupling enz | USP2a block | GALK inh | USP1-UAF1 inh | PLK1 PBD inh
N#C/C(=N\Nc1ccc(S(=O)(=O)N2CCCCC2)cc1)C(N)=S | ? | 3 | 5% | -3% | -17% | ?
N#CC1=C(S)N(c2ccccc2)C(c2ccc(-c3cccc(Cl)c3)o2)NC1=O (stereo unspecified) | ? | 5 | 2% | -7% | -14% | 24µM*
CC1(C)C(O)C=C[C@@]2(C)C1CC(=O)O[C@@]1(C)C3=CC(=O)OC(c4ccoc4)[C@]3(C)CCC21 (stereo partly specified) | 45µM* | 1 | nt | nt | nt | nt
COc1ccc(OC)c(CCNC(=O)CCn2c(=O)c3cccn3c3ccc(F)cc32)c1 | -3% | nt | nt | nt | 6% | nt
Cn1c(Nc2ccc(Cl)cc2)cc(=O)n(C)c1=O | 0% | -2 | 2% | -11% | ? | 1%
N#CC(C#N)=Cc1cc2ccccc2nc1N1CCCCC1 | 71µM* | -23 | -3% | -5% | -23% | ?
CO/N=C\c1cc(C(=O)c2ccc(Cl)cc2Cl)cn1C | 0% | -2 | 4% | 0% | -22% | -7%
Cc1c(C(=O)N2CCOCC2)c(S(=O)(=O)Nc2cccc(Br)c2)c(C)n1C | -21% | nt | 0% | 0% | -19% | 27µM*
Cn1c(=O)c(C(=O)CCl)c(N)n(Cc2ccccc2)c1=O | -10% | 1 | -1% | nt | 19% | -25%
Cc1cccc2cc(C(c3nnnn3CC3CCCO3)N3CCc4ccccc4C3)c(=O)[nH]c12 (stereo unspecified) | -22% | -44* | 1% | -2% | ? | -20%
CC(C)OC(=O)c1c(NS(=O)(=O)c2ccccc2)sc2c1CCCC2 | ? | 6 | -1% | 0% | -10% | 2.7µM*
COc1ccc(C=CC(=O)c2ccc(OCc3ccccc3)c(OC)c2)cc1OC | nt | nt | nt | nt | 0% | 6%
CC(=O)c1cccc(NC(=O)Cn2cnc(S(=O)(=O)N3CCCCC3)c2)c1 | 20% | 0 | 1% | 0% | ? | 1%
CN1C(=O)C(CC(=O)NC2CCCCC2)SC1=Nc1ccccc1 (stereo unspecified) | -22% | -3 | 5% | 2% | -21% | 30µM*
COc1cc(N)c(Cc2nccc3cc(OC)c(OC)cc23)cc1OC | -3% | -31* | 0% | 1% | ? | 3%
CC(C)N(C(C)C)S(=O)(=O)c1ccc(NN)nc1 | -23% | -3 | -10% | 7% | -26% | -1%
CCCCc1nc2cc(C(=O)N3CCCCC3CCNC(C)=O)ccc2o1 (stereo unspecified) | ? | nt | -1% | 1% | -7% | 24µM*
Cc1ccc(S(=O)(=O)NC(=O)c2ccc(-c3ccc(C)c4ccccc34)o2)cc1 | 79µM* | 0 | -1% | nt | -18% | 27µM*
O=C(COCc1cc(-c2cccs2)on1)NCc1ccc(F)cc1 | 14% | nt | nt | nt | -7% | nt
CC(C)CN1C(=O)NC(NS(=O)(=O)c2ccc(N)cc2)(C(F)(F)F)C1=O (stereo unspecified) | -3% | 4 | 1% | 2% | -10% | 21µM*
CCOC(=O)c1sc(=S)n(C)c1NC(=O)c1ccc(F)cc1 | ? | 1 | -2% | 0% | -1% | 5.3µM*
COc1cc(C(=O)NCc2ccco2)cc(OC)c1OC | -1% | 2 | 1% | 5% | -15% | -3%
CCCC(C)NC(=O)CSc1nnc(-c2c[nH]c3ccccc23)o1 (stereo unspecified) | -9% | 0 | 0% | -2% | -16% | 1%
C=Cc1c(C)c2cc3[nH]c(cc4nc(cc5nc(cc1[nH]2)C(C)=C5CCC(=O)O)C(CCC(=O)O)=C4C)c(C)c3C=C | 14µM* | -14 | 0% | nt | ? | 13µM*
